# Test results as given in PubChem BioAssay (EPA / NIEHS).
# Activity calls are given as the source filed them. How the source made its calls: active means hit-call score of the fitted dose curve at least 0.9, where 1 is the maximum; inactive means score below 0.9.
# Read-out: Fatty acid synthase (Homo sapiens) (UniProt P49327)
# Assay: LTEA_HepaRG_FASN: Life Technologies and Expression Analysis (LTEA) Assay for Fatty Acid Synthase (FASN) using HepaRG (AID 2283448);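 on AC50: differentiated human HepaRG liver cells in serum-free induction medium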
# Conditions: mRNA level, 48 h; actives raise or lower the signal
# Outline: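 In human HepaRG cultures, 48 h chemical exposure (up to 100 uM, 0.5% DMSO) preceded TaqMan qRT-PCR of FASN.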
# Chain of Fatty acid synthase (Homo sapiens) (P49327 whole entry, looked up): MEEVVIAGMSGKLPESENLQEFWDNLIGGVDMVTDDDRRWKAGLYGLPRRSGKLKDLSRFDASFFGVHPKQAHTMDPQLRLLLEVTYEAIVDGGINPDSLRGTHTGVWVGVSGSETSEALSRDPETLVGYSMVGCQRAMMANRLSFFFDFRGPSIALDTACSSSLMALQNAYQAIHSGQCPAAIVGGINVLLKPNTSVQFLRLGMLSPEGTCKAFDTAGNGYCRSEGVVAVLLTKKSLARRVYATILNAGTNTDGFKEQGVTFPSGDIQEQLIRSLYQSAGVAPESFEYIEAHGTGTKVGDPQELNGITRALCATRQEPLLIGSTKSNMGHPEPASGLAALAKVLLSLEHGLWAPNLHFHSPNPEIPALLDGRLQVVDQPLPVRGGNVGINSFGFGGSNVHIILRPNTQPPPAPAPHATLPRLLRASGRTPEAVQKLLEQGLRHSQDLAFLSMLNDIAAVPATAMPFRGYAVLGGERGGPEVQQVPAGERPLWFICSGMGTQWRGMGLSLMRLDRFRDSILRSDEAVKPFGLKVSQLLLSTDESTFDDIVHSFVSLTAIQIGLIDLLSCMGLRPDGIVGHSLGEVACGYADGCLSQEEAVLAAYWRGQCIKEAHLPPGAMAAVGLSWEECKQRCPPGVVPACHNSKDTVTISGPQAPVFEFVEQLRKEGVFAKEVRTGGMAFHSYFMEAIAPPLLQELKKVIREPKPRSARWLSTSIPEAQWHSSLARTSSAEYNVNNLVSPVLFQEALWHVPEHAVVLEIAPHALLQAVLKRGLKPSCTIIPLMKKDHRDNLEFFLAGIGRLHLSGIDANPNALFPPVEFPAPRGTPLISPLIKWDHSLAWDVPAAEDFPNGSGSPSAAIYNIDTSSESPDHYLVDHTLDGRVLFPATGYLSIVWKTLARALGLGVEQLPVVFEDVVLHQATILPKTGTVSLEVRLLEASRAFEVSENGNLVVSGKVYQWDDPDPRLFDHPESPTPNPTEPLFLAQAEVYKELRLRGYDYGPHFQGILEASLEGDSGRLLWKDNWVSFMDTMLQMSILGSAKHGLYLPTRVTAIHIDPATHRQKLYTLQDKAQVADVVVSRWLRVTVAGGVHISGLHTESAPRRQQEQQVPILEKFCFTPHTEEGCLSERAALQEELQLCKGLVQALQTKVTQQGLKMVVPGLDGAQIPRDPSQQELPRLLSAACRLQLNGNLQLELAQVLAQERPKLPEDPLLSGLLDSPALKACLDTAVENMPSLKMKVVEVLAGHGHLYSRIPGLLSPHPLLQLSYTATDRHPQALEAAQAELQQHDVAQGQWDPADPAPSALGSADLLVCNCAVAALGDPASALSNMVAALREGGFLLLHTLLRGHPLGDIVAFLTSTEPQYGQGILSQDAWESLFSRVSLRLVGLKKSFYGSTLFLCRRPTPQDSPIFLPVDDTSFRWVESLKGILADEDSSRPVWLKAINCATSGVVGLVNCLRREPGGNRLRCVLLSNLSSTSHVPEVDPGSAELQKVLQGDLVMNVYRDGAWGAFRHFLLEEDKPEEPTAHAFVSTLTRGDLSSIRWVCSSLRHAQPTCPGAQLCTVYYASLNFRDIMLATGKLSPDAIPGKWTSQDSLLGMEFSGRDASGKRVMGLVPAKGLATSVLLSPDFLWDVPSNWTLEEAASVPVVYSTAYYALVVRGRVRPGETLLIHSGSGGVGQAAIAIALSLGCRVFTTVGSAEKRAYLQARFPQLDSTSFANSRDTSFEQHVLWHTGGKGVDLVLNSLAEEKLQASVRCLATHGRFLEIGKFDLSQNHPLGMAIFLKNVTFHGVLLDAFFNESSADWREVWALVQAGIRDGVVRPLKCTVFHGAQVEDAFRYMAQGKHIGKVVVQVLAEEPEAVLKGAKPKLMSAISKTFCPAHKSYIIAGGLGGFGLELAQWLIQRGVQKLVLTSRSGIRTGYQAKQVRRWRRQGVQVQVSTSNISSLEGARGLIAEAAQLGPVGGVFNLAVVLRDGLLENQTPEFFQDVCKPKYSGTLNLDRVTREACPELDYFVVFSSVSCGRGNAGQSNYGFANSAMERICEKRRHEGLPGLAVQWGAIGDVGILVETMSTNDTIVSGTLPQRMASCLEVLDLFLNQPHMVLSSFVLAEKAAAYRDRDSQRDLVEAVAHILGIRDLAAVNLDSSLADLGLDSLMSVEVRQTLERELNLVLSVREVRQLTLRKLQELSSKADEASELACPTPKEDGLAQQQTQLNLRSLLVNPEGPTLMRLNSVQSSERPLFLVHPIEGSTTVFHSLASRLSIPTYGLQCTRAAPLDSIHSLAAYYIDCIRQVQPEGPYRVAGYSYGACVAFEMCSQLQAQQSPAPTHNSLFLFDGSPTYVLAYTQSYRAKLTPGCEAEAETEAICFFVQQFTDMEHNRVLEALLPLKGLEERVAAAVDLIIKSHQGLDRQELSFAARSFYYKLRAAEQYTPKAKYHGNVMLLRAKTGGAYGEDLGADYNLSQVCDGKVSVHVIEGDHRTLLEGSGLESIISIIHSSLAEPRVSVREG
Structure (SMILES),outcome,AC50
Cc1ccc(C)c(C)c1,inactive,–
Nc1ccc2c(c1)C(=O)c1ccccc1C2=O,–,2.86 µM (active)
C[C@]12C=CC(=O)C=C1CC[C@@H]1[C@@H]2C(=O)C[C@@]2(C)[C@H]1CC[C@]2(O)C(=O)CO,inactive,–
Cc1cc(NC(=O)C(=O)O)cc(C)c1Oc1ccc(O)c2c1CCC2,inactive,–
Cc1nc(-c2ccc3c(c2)CCN(CCC2CCC(NC(=O)/C=C/c4ccc(F)cc4)CC2)CC3)no1 (centres undefined),inactive,–
Cc1cccc(Nc2cc(Cl)nc(SCC(=O)O)n2)c1C,inactive,–
C=CCc1ccc(O)c(OC)c1,inactive,–
Nc1ccc(S(=O)(=O)c2ccc(N)cc2)cc1,inactive,–
CC1(C)CC(N=C=O)CC(C)(CN=C=O)C1 (centres undefined),–,69.7 µM (active)
O=C(OCCCCCOC(=O)c1ccccc1)c1ccccc1,inactive,–
C1CCC(SSC2CCCCC2)CC1,inactive,–
Nc1ccccc1N,–,71.4 µM (active)
Cc1nc(C)nc(N2C[C@@H](C)N(c3ccnc([C@@H](C)O)n3)[C@@H](C)C2)n1,inactive,–
COc1ccc(C)cc1N,inactive,–
COc1ccc(S(=O)(=O)N2C(=O)[C@@](c3ccccc3OC)(N3C[C@H](O)C[C@H]3C(=O)N(C)C)c3cc(Cl)ccc32)c(OC)c1,–,22.7 µM (active)
CCCCCCCCCCCC(=O)OC,inactive,–
Cc1c(C(=O)O)c(O)cc2c1C(=O)c1c(O)c([C@@H]3O[C@H](CO)[C@@H](O)[C@H](O)[C@H]3O)c(O)c(O)c1C2=O,inactive,–
Cc1ccc(N(C)C)cc1,inactive,–
CN1CCN(Cc2cc(-c3ccc4[nH]c(=O)oc4c3)co2)[C@@H](c2ccc(F)cc2)C1,inactive,–
